Measurements taken from article PMC9911399, “Two distinct binding modes provide the RNA-binding protein RbFox with extraordinary sequence specificity”.
Changes are numbered by the printed parent chain; changes in the protein carry UniProt numbers. In all, about 16,000 sequences were measured (“ka relative to ugcaugu”: median about 0.096, highest 2% from about 0.35 on). The sample holds the highest values, similar sequences and a random draw of the others, so the mix is not that of the screen.

T1: RBFOX1 RRM RbFoxmut (Fox-RRM*) (Homo sapiens, UniProt Q9NWB1 109-208, R118D;E147R;N151S;E152T)
T1 sequence: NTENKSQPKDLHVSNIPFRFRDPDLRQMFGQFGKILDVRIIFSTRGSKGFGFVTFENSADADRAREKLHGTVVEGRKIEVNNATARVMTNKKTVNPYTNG

B1: CAAGCAG (DNA:RNA)
RNA: GGGAGACCGGAAUUCAGAUUGUCCCAAGCAGUUAAAUCCCGUCGUAGCCACCA
DNA 1: CAATCTGAATTCCGGTCTCCC
DNA 2: TGGTGGCTACGACGGGATT
B2: CACGUCU (DNA:RNA)
RNA: B1 RNA with A27C, C29U, A30C, G31U
DNA 1: CAATCTGAATTCCGGTCTCCC
DNA 2: TGGTGGCTACGACGGGATT
B3: CCCUGGA (DNA:RNA)
RNA: B1 RNA with A26C, A27C, G28U, C29G, A30G, G31A
DNA 1: CAATCTGAATTCCGGTCTCCC
DNA 2: TGGTGGCTACGACGGGATT
B4: UGGGGGA (DNA:RNA)
RNA: B1 RNA with C25U, A26G, A27G, C29G, A30G, G31A
DNA 1: CAATCTGAATTCCGGTCTCCC
DNA 2: TGGTGGCTACGACGGGATT
B5: UGGAUUU (DNA:RNA)
RNA: GGGAGACCGGAAUUCAGAUUGUCCUGGAUUUUUAAAUCCCGUCGUAGCCACCA
DNA 1: CAATCTGAATTCCGGTCTCCC
DNA 2: TGGTGGCTACGACGGGATT
B6: CUGGAUG (DNA:RNA)
RNA: B1 RNA with A26U, A27G, C29A, A30U
DNA 1: CAATCTGAATTCCGGTCTCCC
DNA 2: TGGTGGCTACGACGGGATT
B7: UGGAUGU (DNA:RNA)
RNA: B5 RNA with U30G
DNA 1: CAATCTGAATTCCGGTCTCCC
DNA 2: TGGTGGCTACGACGGGATT
B8: UGCGAUC (DNA:RNA)
RNA: B5 RNA with G27C, A28G, U29A, U31C
DNA 1: CAATCTGAATTCCGGTCTCCC
DNA 2: TGGTGGCTACGACGGGATT
B9: CGGAUGU (DNA:RNA)
RNA: B5 RNA with U25C, U30G
DNA 1: CAATCTGAATTCCGGTCTCCC
DNA 2: TGGTGGCTACGACGGGATT
B10: CUGGAGA (DNA:RNA)
RNA: B1 RNA with A26U, A27G, C29A, A30G, G31A
DNA 1: CAATCTGAATTCCGGTCTCCC
DNA 2: TGGTGGCTACGACGGGATT
B11: UGCGCGA (DNA:RNA)
RNA: B1 RNA with C25U, A26G, A27C, A30G, G31A
DNA 1: CAATCTGAATTCCGGTCTCCC
DNA 2: TGGTGGCTACGACGGGATT
B12: UGGGAUG (DNA:RNA)
RNA: B5 RNA with A28G, U29A, U31G
DNA 1: CAATCTGAATTCCGGTCTCCC
DNA 2: TGGTGGCTACGACGGGATT
B13: UGCGAUG (DNA:RNA)
RNA: B5 RNA with G27C, A28G, U29A, U31G
DNA 1: CAATCTGAATTCCGGTCTCCC
DNA 2: TGGTGGCTACGACGGGATT
B14: UGGGAGA (DNA:RNA)
RNA: B5 RNA with A28G, U29A, U30G, U31A
DNA 1: CAATCTGAATTCCGGTCTCCC
DNA 2: TGGTGGCTACGACGGGATT
B15: UAACCGA (DNA:RNA)
RNA: B1 RNA with C25U, G28C, A30G, G31A
DNA 1: CAATCTGAATTCCGGTCTCCC
DNA 2: TGGTGGCTACGACGGGATT
B16: UGACGUC (DNA:RNA)
RNA: B5 RNA with G27A, A28C, U29G, U31C
DNA 1: CAATCTGAATTCCGGTCTCCC
DNA 2: TGGTGGCTACGACGGGATT
B17: UGGUAGU (DNA:RNA)
RNA: B5 RNA with A28U, U29A, U30G
DNA 1: CAATCTGAATTCCGGTCTCCC
DNA 2: TGGTGGCTACGACGGGATT
B18: UGCCGUU (DNA:RNA)
RNA: B5 RNA with G27C, A28C, U29G
DNA 1: CAATCTGAATTCCGGTCTCCC
DNA 2: TGGTGGCTACGACGGGATT
B19: CCAUGGC (DNA:RNA)
RNA: B1 RNA with A26C, G28U, C29G, A30G, G31C
DNA 1: CAATCTGAATTCCGGTCTCCC
DNA 2: TGGTGGCTACGACGGGATT
B20: AUCUUAC (DNA:RNA)
RNA: B1 RNA with C25A, A26U, A27C, G28U, C29U, G31C
DNA 1: CAATCTGAATTCCGGTCTCCC
DNA 2: TGGTGGCTACGACGGGATT

The binders below were run against T1, RBFOX1 RRM RbFoxmut (Fox-RRM*) (assay: EMSA; HiTS-Eq, 1 nM pool, 10 min; buffer printed only for the single-RNA assays: 10 mM Tris pH 7.5, 150 mM NaCl, 3.4 mM EDTA, 0.001% NP-40, 30 C). Conditions: tags: His6 N-terminal (pET28a); label: 5' 32P.
Summary of the method: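 Purified wild-type or mutant RbFox RRM at increasing concentrations was equilibrated with 1 nM of 5′-radiolabelled RNA carrying 7 randomized nucleotides for 10 min in 50 µL. Unbound RNA was separated by 8% native PAGE and sequenced. Relative association constants came from read-count changes of each RNA species compared with the control reaction, normalised to the cognate motif.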
For B1, the binding signal was 0.0856 KA relative to UGCAUGU. With B2 the binding signal was 0.0849 KA relative to UGCAUGU. In the case of B3, the binding signal is reported as 0.0858 KA relative to UGCAUGU. B4 was tested, and the binding signal was 0.102 KA relative to UGCAUGU. With B5 the binding signal was 0.0654 KA relative to UGCAUGU. With B6 the binding signal was 0.646 KA relative to UGCAUGU. With B7 the binding signal was 0.756 KA relative to UGCAUGU. For B8, the binding signal was 0.286 KA relative to UGCAUGU. With B9 the binding signal was 0.281 KA relative to UGCAUGU. B10 was tested, and the binding signal was 0.0675 KA relative to UGCAUGU. B11 was tested, and the binding signal was 0.0898 KA relative to UGCAUGU. With B12 the binding signal was 0.691 KA relative to UGCAUGU. B13 was tested, and the binding signal was 0.493 KA relative to UGCAUGU. For B14, the binding signal was 0.137 KA relative to UGCAUGU. In the case of B15, the binding signal is reported as 0.0866 KA relative to UGCAUGU. With B16 the binding signal was 0.0923 KA relative to UGCAUGU. With B17 the binding signal was 0.163 KA relative to UGCAUGU. In the case of B18, the binding signal is reported as 0.113 KA relative to UGCAUGU. B19 was tested, and the binding signal was 0.0829 KA relative to UGCAUGU. For B20, the binding signal was 0.12 KA relative to UGCAUGU.
